PubChem BioAssay (NCI)
This is part of a sample that, as a whole, favours compounds with a hit. Of some 83,000 tested, about 20% had one in any assay.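 Single-concentration screen, 48 h exposure, 96-well plates. Endpoint: percent growth. Below 10 = active.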 The source made the active and inactive calls.

Assays:
Assay in all cases: NCI-60 one-dose screen, 48 h (100 = growth as untreated, 0 = no growth, -100 = all killed)
Settings in all cases: 10 µM unless noted
[1] = system: SK-MEL-2 melanoma
[2] = system: EKVX NSCLC
[3] = system: SN12C renal
[4] = system: UO-31 renal
[5] = system: TK-10 renal
[6] = system: ACHN renal
[7] = system: CAKI-1 renal
[8] = system: A498 renal
[9] = system: CCRF-CEM leukemia
[10] = system: MOLT-4 leukemia
[11] = system: SR leukemia
[12] = system: RPMI-8226 leukemia
[13] = system: OVCAR-8 ovarian
[14] = system: OVCAR-5 ovarian
[15] = system: OVCAR-4 ovarian
[16] = system: SK-OV-3 ovarian
[17] = system: IGROV1 ovarian
[18] = system: OVCAR-3 ovarian
[19] = system: HS 578T breast
[20] = system: NCI/ADR-RES ovarian

Measured: growth

COc1ccc2[nH]cc(C(c3cc(F)cc(F)c3)c3c[nH]c4ccc(OC)cc34)c2c1
active: [17] -7.1%
inactive: [1] 62.5% | [2] 88.4% | [3] 87.3% | [4] 44.2% | [5] 124% | [6] 82.9% | [7] 101% | [8] 77.8% | [9] 60.1% | [10] 37.4% | [11] 46.8% | [12] 57.5% | [13] 87.2% | [14] 85% | [15] 93.9% | [16] 94.8% | [18] 89.9% | [19] 67.2% | [20] 72.9%

Cc1cccc2c1NC(=O)C2(c1ccc(O)cc1)c1ccc(O)cc1
active: [13] 4.88% | [15] -16% | [19] -5.53%
inactive: [1] 89.2% | [2] 75.7% | [3] 11.2% | [4] 89.2% | [5] 28.8% | [6] 78.5% | [7] 94.1% | [8] 81.5% | [9] 71.2% | [10] 84.2% | [11] 89% | [12] 80.9% | [14] 75.9% | [16] 89.5% | [17] 45.7% | [18] 25.6% | [20] 11%

CNC(=O)c1c(NC(=O)c2ccc(C(F)(F)F)cc2)sc2c1CCC(=O)C2
inactive: [5] 34.2% | [13] 14% | [19] 12.2%
active: [1] -12.1% | [2] 9.76% | [3] 5.31% | [4] -94.3% | [6] -20.3% | [7] -32.9% | [8] -12.5% | [9] -5.31% | [10] 2.28% | [11] 3.07% | [12] -27% | [14] -44.7% | [15] -81.5% | [16] 0.374% | [17] -4.58% | [18] -6.89% | [20] -4.29%

CCOC(=O)CNP(=O)(OC[C@@H](Cc1ccccc1)NC(=O)c1cc2ccccc2s1)Oc1ccccc1 (stereo not given in full)
inactive: [1] 75.9% | [2] 80.6% | [3] 84.9% | [4] 80.7% | [5] 109% | [6] 99.9% | [7] 70.6% | [8] 38.5% | [9] 86.5% | [10] 54.8% | [11] 23.9% | [12] 79.6% | [13] 89.1% | [14] 95.4% | [15] 88.4% | [16] 91.2% | [17] 79.9% | [18] 79.9% | [19] 76.5% | [20] 51.4%

C#CCOc1cccc(Nc2ncnc3ccc(NC(=O)CCl)cc23)c1
inactive: [16] 20.1% | [19] 24.5%
active: [1] -47.9% | [2] -45.2% | [3] -24.7% | [4] -87.8% | [5] -60.8% | [6] -80.8% | [7] 1.72% | [8] -2.12% | [9] -56.9% | [10] -25.1% | [11] -42.1% | [12] -50.9% | [13] -4.18% | [14] -70.1% | [15] -33.9% | [17] -57.2% | [18] -74.8% | [20] -1.49%

C=CCn1c(SCC(=O)Nc2ccc(C(=O)/C=C/c3ccc(Cl)cc3)cc2)nnc1-c1cc(-c2ccc(S(N)(=O)=O)cc2)nc2ccccc12
inactive: [1] 103% | [2] 94.6% | [3] 90.2% | [4] 82.8% | [5] 99.9% | [6] 98.1% | [7] 66.3% | [8] 89% | [9] 54.2% | [10] 66.1% | [11] 79.5% | [13] 55.5% | [14] 96.7% | [15] 90.2% | [16] 93.7% | [17] 87.7% | [18] 82.8% | [19] 98.2% | [20] 100%
active: [12] 5.47%

C[C@]12C=CC(=O)C=C1CCC1C2[C@@H](O)C[C@@]2(C)C1CC[C@]2(O)C(=O)COC(=O)CCC(=O)O (stereo not given in full)
inactive: [1] 117% | [2] 74.2% | [3] 74.2% | [4] 92.2% | [5] 116% | [6] 102% | [7] 82.5% | [8] 89.2% | [9] 60.9% | [10] 100% | [11] 98% | [12] 64.3% | [13] 91.3% | [14] 89.9% | [15] 98.4% | [16] 80.2% | [17] 102% | [18] 119% | [19] 119% | [20] 92.1%

CN(C)Cc1ccc(NC(=O)c2cncc(C#Cc3cnc(N)c4ncccc34)c2)cc1F
active: [9] 4.73% | [11] 2.94% | [13] -18% | [15] -71.3%
inactive: [1] 88.6% | [2] 93.4% | [3] 86.4% | [4] 108% | [5] 141% | [6] 61.1% | [7] 87.7% | [8] 73.9% | [10] 76.3% | [12] 35.6% | [14] 123% | [16] 112% | [17] 100% | [18] 87.9% | [19] 87.3% | [20] 56.9%

CCCCNC(=O)Oc1ccc(/C(=C(/CC)Cc2ccccc2)c2ccc(OCCN3CCCCCC3)cc2)cc1
active: [9] 5.36% | [10] 2.34% | [11] -24.6% | [12] -27.6%
inactive: [1] 84.9% | [2] 59.2% | [3] 25.8% | [4] 35.2% | [5] 92.4% | [6] 66.4% | [7] 72.1% | [8] 72% | [13] 14% | [14] 73.6% | [15] 32.9% | [16] 82.7% | [17] 42.3% | [18] 72.2% | [19] 56.6% | [20] 53.8%

CCCCC(=O)Nc1ncc(Cc2ccc(Cl)cc2)s1
inactive: [1] 90.4% | [2] 72.2% | [3] 74.6% | [4] 58.2% | [5] 84.8% | [6] 81.8% | [7] 42.3% | [8] 70.6% | [9] 76.4% | [10] 66.2% | [11] 33.5% | [12] 86.2% | [13] 84.9% | [14] 73.9% | [15] 80% | [16] 79.1% | [17] 66.5% | [18] 68.3% | [19] 72.9% | [20] 48.4%

CCC(C)N(c1ccc(Cl)cc1)c1nc(-c2ccc(Br)cc2)cs1 (stereo not given)
inactive: [1] 105% | [2] 80.2% | [3] 99.2% | [4] 81.3% | [5] 131% | [6] 96.4% | [7] 70.9% | [8] 94.7% | [9] 81.7% | [10] 82.7% | [11] 83.5% | [12] 82.8% | [13] 96.7% | [14] 103% | [15] 96.5% | [16] 92.5% | [17] 82.1% | [18] 107% | [19] 91.3% | [20] 102%

CCN(CC)C(=S)SC(SC(=S)N(CC)CC)C(=O)c1nnn(-c2ccc([N+](=O)[O-])cc2)c1C
inactive: [1] 91.6% | [2] 97.2% | [3] 96.4% | [4] 80.5% | [5] 107% | [6] 98.7% | [7] 89.5% | [8] 67.3% | [9] 68.3% | [10] 92.5% | [11] 55.3% | [12] 90.8% | [13] 101% | [14] 106% | [15] 104% | [16] 112% | [17] 71.2% | [18] 98.4% | [19] 113% | [20] 99.8%

CCO/C=N/C1=C(C#N)C(c2ccc(OC)cc2)c2sc3c(F)cccc3c2O1 (stereo not given)
inactive: [1] 33.3% | [2] 49.4% | [3] 39.6% | [4] 38.1% | [5] 51.8% | [6] 48.1% | [7] 25.2% | [8] 21.7% | [9] 12.2% | [10] 24.5% | [11] 25.5% | [13] 36.5% | [14] 63.8% | [15] 64.8% | [16] 49.6% | [17] 44.4% | [20] 16.9%
active: [12] 7.6% | [18] 8.12% | [19] 4.04%

COc1ccc(-c2nc3c(c(-c4ccccc4)nn3-c3ccccc3)c(-c3ccc(N4CCOCC4)cc3)c2C#N)cc1
inactive: [1] 106% | [2] 100% | [3] 97.9% | [4] 103% | [5] 110% | [6] 104% | [7] 93.7% | [8] 98.2% | [9] 99.6% | [10] 94.4% | [11] 110% | [12] 89.8% | [13] 105% | [14] 102% | [15] 106% | [16] 119% | [17] 109% | [18] 115% | [19] 106% | [20] 111%

c1ccc(CNc2c3ccccc3nc3ccccc23)cc1
active: [12] 7.65%
inactive: [1] 60.8% | [2] 48.1% | [3] 37.5% | [4] 23.8% | [5] 48.7% | [6] 18.1% | [7] 33.1% | [8] 16.6% | [9] 39% | [10] 15.5% | [11] 11.7% | [13] 26.1% | [14] 45.7% | [15] 43.2% | [16] 46.7% | [17] 29.8% | [18] 51.7% | [19] 56.1% | [20] 37.6%

O=c1oc2c(cnc3ccccc32)cc1-c1ccsc1
inactive: [1] 106% | [2] 95% | [3] 95.1% | [4] 79.3% | [5] 123% | [6] 93.9% | [7] 84.5% | [8] 107% | [9] 94.6% | [10] 96% | [11] 95% | [12] 96.6% | [13] 94.6% | [14] 114% | [15] 88.4% | [16] 104% | [17] 103% | [18] 108% | [19] 94.9% | [20] 109%
